Reference: PubChem BioAssay AID1159580 (chemical genetic matrix, 2015)
Several values for one entry are separate records, joined by “and”; a condition that tells them apart may be missing. Equal values may be shown once. The whole screen tested about 5,500 compounds, of which about 2,000 (36%) were called active. Another 18% or so got no clear call; they are omitted. Cut-off read from the data, not from the text of the source: active = normalized growth mostly below about 0.91 (no sharp cut-off); inconclusive = no clear call, values can overlap the other calls; inactive = mostly above about 0.92. The list shows a part of the results.

Experiment: chemical genetic growth profiling, strain panel (AID 1159580);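 note: tested at 20 µM; growth read once vehicle control cultures reached saturation at 30 °C; 1 = growth at the plate median or of vehicle wells; lower values mean less growth of the strain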
Settings: S. cerevisiae deletion strains, growth OD

Measured: normalized growth

CC1(C)CC[C@]2(C)CC[C@]3(C)C(=CCC4[C@@]5(C)CC[C@H](O)C(C)(C)C5CC[C@]43C)C2C1 (stereo partly specified)
inactive: locus YAL021C, strain ccr4, stronger effect = lower value 0.992 | locus YAL026C, strain drs2, stronger effect = lower value 1 | locus YAL030W, strain snc1, stronger effect = lower value 0.988 | locus YBL061C, strain skt5, stronger effect = lower value 0.986 | locus YBR009C, strain hhf1, stronger effect = lower value 1.02 | locus YBR021W, strain FUR4, stronger effect = lower value 1.07 | locus YBR023C, strain chs3, stronger effect = lower value 0.975 | locus YBR171W, strain sec66, stronger effect = lower value 0.993 | locus YBR229C, strain ROT2, stronger effect = lower value 1.01 | locus YBR231C, strain swc5, stronger effect = lower value 1 | locus YBR279W, strain paf1, stronger effect = lower value 0.991 | locus YCL011C, strain gbp2, stronger effect = lower value 0.985 | locus YCL016C, strain dcc1, stronger effect = lower value 0.99 | locus YCL029C, strain bik1, stronger effect = lower value 0.999 | locus YCL061C, strain MRC1, stronger effect = lower value 1 | locus YCL069W, strain vba3, stronger effect = lower value 0.995 | locus YCR088W, strain abp1, stronger effect = lower value 0.999 | locus YDL005C, strain med2, stronger effect = lower value 1.01 | locus YDL035C, strain GPR1, stronger effect = lower value 1.02 | locus YDL040C, strain nat1, stronger effect = lower value 1 | locus YDL074C, strain BRE1, stronger effect = lower value 1.02 | locus YDL101C, strain DUN1, stronger effect = lower value 0.997 | locus YDL185W, strain tfp1, stronger effect = lower value 0.954 | locus YDL192W, strain arf1, stronger effect = lower value 0.99 | locus YDR001C, strain nth1, stronger effect = lower value 0.994 | locus YDR069C, strain doa4, stronger effect = lower value 0.978 | locus YDR101C, strain arx1, stronger effect = lower value 1 | locus YDR137W, strain rgp1, stronger effect = lower value 1.01 | locus YDR150W, strain NUM1, stronger effect = lower value 1 | locus YDR159W, strain sac3, stronger effect = lower value 1.02 | locus YDR162C, strain NBP2, stronger effect = lower value 1.04 | locus YDR195W, strain ref2 0.965 | locus YDR297W, strain sur2, stronger effect = lower value 0.972 | locus YDR318W, strain mcm21, stronger effect = lower value 0.985 | locus YDR334W, strain swr1, stronger effect = lower value 0.996 | locus YDR335W, strain msn5, stronger effect = lower value 1 | locus YDR388W, stronger effect = lower value 0.988 | locus YDR392W, strain spt3, stronger effect = lower value 1.01 | locus YDR502C, strain sam2, stronger effect = lower value 0.986 | locus YEL003W, strain gim4, stronger effect = lower value 0.993 | locus YEL037C, strain rad23, stronger effect = lower value 0.998 | locus YEL061C, strain CIN8 (second series), stronger effect = lower value 0.987 | locus YER015W, strain faa2, stronger effect = lower value 0.988 | locus YER016W, strain bim1, stronger effect = lower value 0.995 | locus YER110C, stronger effect = lower value 0.987 | locus YER111C, strain swi4, stronger effect = lower value 0.994 | locus YER155C, strain BEM2 (second series), stronger effect = lower value 0.982 | locus YER155C, strain BEM2, stronger effect = lower value 1 | locus YER167W, strain BCK2, stronger effect = lower value 0.992 | locus YFR010W, strain ubp6, stronger effect = lower value 1.01 | locus YGL078C, strain dbp3, stronger effect = lower value 0.955 | locus YGL086W, strain mad1, stronger effect = lower value 0.987 | locus YGL167C, strain pmr1, stronger effect = lower value 0.994 | locus YGL173C, strain kem1, stronger effect = lower value 0.998 | locus YGL227W, strain vid30, stronger effect = lower value 0.986 | locus YGL240W, strain doc1, stronger effect = lower value 0.983 | locus YGL248W, strain PDE1, stronger effect = lower value 1.01 | locus YGL253W, strain hxk2, stronger effect = lower value 0.993 | locus YGR078C, strain PAC10, stronger effect = lower value 1 | locus YGR135W, strain pre9, stronger effect = lower value 0.963 | locus YGR229C, strain SMI1, stronger effect = lower value 0.989 | locus YGR252W, strain gcn5, stronger effect = lower value 1.04 | locus YHR013C, strain ard1, stronger effect = lower value 0.986 | locus YHR027C, strain rpn1, stronger effect = lower value 0.977 | locus YHR030C, strain SLT2, stronger effect = lower value 1.07 | locus YHR079C, strain IRE1 (second series), stronger effect = lower value 0.989 | locus YHR079C, strain IRE1, stronger effect = lower value 1.03 | locus YHR094C, strain hxt1, stronger effect = lower value 0.997 | locus YHR129C, strain ARP1, stronger effect = lower value 1.01 | locus YHR142W, strain chs7, stronger effect = lower value 1.04 | locus YHR200W, strain rpn10, stronger effect = lower value 0.996 | locus YIL066C, strain RNR3, stronger effect = lower value 1.02 | locus YIL073C, strain SPO22, stronger effect = lower value 0.964 | locus YIL125W, strain kgd1, stronger effect = lower value 0.947 | locus YIR030C, strain dcg1, stronger effect = lower value 0.985 | locus YJL092W, strain hpr5, stronger effect = lower value 1.01 | locus YJL095W, strain BCK1 (second series), stronger effect = lower value 0.991 | locus YJL095W, strain BCK1, stronger effect = lower value 0.995 and 1.03 | locus YJL115W, strain asf1, stronger effect = lower value 0.985 | locus YJL129C, strain trk1, stronger effect = lower value 1.02 | locus YJL134W, strain LCB3, stronger effect = lower value 0.998 | locus YJL154C, strain vps35, stronger effect = lower value 0.99 | locus YJL164C, strain tpk1, stronger effect = lower value 0.999 | locus YJL166W, strain qcr8, stronger effect = lower value 0.997 | locus YJL168C, strain set2, stronger effect = lower value 0.989 | locus YJL187C, strain SWE1 (second series), stronger effect = lower value 0.997
